From PubChem BioAssay
“And” between values parts separate entries of the source, which are not always exact repeats. Identical values can stand only once. Inconclusive results are not listed. For some of these results: Entries with a potency or affinity are not part of this list. The source made the active and inactive calls. Rule as the data show it, unless noted: active = inhibition above about 80%; inactive = the rest.

Legend:
[1] = CRL2098 osteosarcoma cell growth inhibition, synergistic combos for chromothripsis tumors, BGB or cisplatin IC20 combos (AID 1671454); conditions: CRL2098 osteosarcoma cells, drug combinations, stronger effect = higher value;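 also: cells exposed for 96 h before readout; 0% = vehicle DMSO and 100% = killing by high DMSO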
[2] = HD-MB03 medulloblastoma cell growth inhibition, synergistic combos for chromothripsis tumors, BGB or cisplatin IC20 combos (AID 1671455; in the data active = inhibition above about 83%;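 also: 0% = vehicle DMSO and 100% = high DMSO as cytotoxic control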); conditions: HD-MB03 medulloblastoma cells, stronger effect = higher value
[3] = UWB1.289 ovarian carcinoma cell growth inhibition, synergistic combos for chromothripsis tumors, BGB or cisplatin combos (AID 1671456); conditions: UWB1.289 ovarian carcinoma cells, stronger effect = higher value;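 also: cells exposed to compound for four days; 0% = vehicle DMSO and 100% = killing by high DMSO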
[4] = LFS_MB_2R medulloblastoma cell growth inhibition, synergistic combos for chromothripsis tumors, cisplatin combos (AID 1671457); conditions: LFS_MB_2R medulloblastoma cells, stronger effect = higher value;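 also: cells exposed to compound for four days before readout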
[5] = UWB1.289_BRCA1 ovarian cancer growth, cell-based, BGB or cisplatin combinations (AID 1671459); conditions: UWB1.289 BRCA1 ovarian carcinoma, drug combinations, stronger effect = higher value
[6] = human astrocyte viability loss, single and combined drugs, cytotoxicity control for chromothriptic childhood tumor combination screen, cell-based, BGB or cisplatin IC20 combos (AID 1671460); conditions: Human astrocytes, drug combinations, stronger effect = higher value;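 also: cells exposed to compounds for 96 hours before viability readout; 0% = vehicle and 100% = killing control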
[7] = HepG2 cytotoxicity, primary screen, cytotoxicity control for P. falciparum antimalarial project, cell-based, ATP luminescence (AID 2303;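 active = inhibition above 50%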;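 also: 0% = DMSO wells and 100% = digitonin-killed cells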); conditions: HepG2 viability, 24-48 h, at 10 µM, stronger effect = higher value
[8] = target: L-lactate dehydrogenase (Plasmodium falciparum (isolate CDC / Honduras)) (UniProt Q27743); test: PfLDH activity inhibition – cell lysate, 3D7 strain, counter-screen for P. falciparum growth inhibition project (AID 2304; call rule not given here;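 also: 0% = vehicle and 100% = reference inhibitor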); conditions: P. falciparum 3D7 crude extract, LDH APAD/NBT absorbance; at 2 µM; stronger effect = higher value
[9] = inhibition of 3D7 malaria parasite growth – strain 3D7 (AID 2306; call rule not given here;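 also: 0% = DMSO wells and 100% = chloroquine plus artemisinin control wells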); conditions: P. falciparum 3D7 erythrocytic growth, LDH absorbance, 72 h; at 2 µM; stronger effect = higher value
[10] = target: Calcium-dependent protein kinase 1 (Plasmodium falciparum (isolate 3D7)) (UniProt P62344); test: PfCDPK1 kinase inhibitors, biochemical, TCAMS library (AID 1159585; cut-off not given, nearly all actives have IC50 up to about 0.98 µM;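 also: inhibitors leave more ATP so luminescence rises with inhibition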); conditions: recombinant PfCDPK1, Kinase-Glo ATP depletion luminescence
[11] = target: Plasmodium falciparum protein kinase 6 (PK6, PF3D7_1337100) (UniProt Q8IDW1); test: PfPK6 kinase inhibitors, biochemical, TCAMS library (AID 1159586; call rule not given here); conditions: recombinant PfPK6, Kinase-Glo ATP depletion luminescence
[12] = target: Protein kinase 7 (PK7), Plasmodium falciparum 3D7 (PF3D7_0213400) (UniProt Q7YTF7); test: inhibition of Plasmodium PK7 catalytic activity – biochemical, TCAMS antimalarial set, Kinase-Glo luminescence (AID 1159587; call rule not given here); conditions: recombinant PfPK7, Kinase-Glo ATP depletion luminescence
[13] = target: Calcium-dependent protein kinase 4 (Plasmodium falciparum (isolate 3D7)) (UniProt Q8IBS5); test: PfCDPK4 kinase inhibitors, biochemical, TCAMS library (AID 1159588; cut-off not given, nearly all actives have IC50 up to about 0.91 µM); conditions: recombinant PfCDPK4, Kinase-Glo ATP depletion luminescence
[14] = antimalarial activity against Dd2 strain (AID 2302;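 active = growth inhibition above 50% at the single 2 µM test dose, taken to imply half-maximal potency below 2 µM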;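 also: 0% = DMSO untreated growth and 100% = chloroquine plus artemisinin killed control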); conditions: P. falciparum Dd2 in RBCs, LDH growth readout, 72 h; at 2 µM; stronger effect = higher value
[15] = protection against mutant huntingtin cytotoxicity, PC12 cells, LDH release (AID 1610); conditions: PC12 mutant huntingtin toxicity, final LDH at 4 uM, stronger effect = lower value

Plasmodium falciparum protein kinase 6 (PK6, PF3D7_1337100), sequence (Q8IDW1 1-305): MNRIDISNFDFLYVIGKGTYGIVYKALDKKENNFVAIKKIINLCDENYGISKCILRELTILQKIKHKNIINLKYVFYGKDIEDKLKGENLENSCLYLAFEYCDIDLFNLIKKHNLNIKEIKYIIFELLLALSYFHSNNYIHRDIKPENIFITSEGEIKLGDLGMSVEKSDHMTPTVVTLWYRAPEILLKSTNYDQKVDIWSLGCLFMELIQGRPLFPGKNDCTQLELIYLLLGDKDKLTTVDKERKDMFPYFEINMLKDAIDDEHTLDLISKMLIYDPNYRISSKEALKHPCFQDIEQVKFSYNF
Calcium-dependent protein kinase 4 (Plasmodium falciparum (isolate 3D7)), sequence (Q8IBS5 whole entry, looked up): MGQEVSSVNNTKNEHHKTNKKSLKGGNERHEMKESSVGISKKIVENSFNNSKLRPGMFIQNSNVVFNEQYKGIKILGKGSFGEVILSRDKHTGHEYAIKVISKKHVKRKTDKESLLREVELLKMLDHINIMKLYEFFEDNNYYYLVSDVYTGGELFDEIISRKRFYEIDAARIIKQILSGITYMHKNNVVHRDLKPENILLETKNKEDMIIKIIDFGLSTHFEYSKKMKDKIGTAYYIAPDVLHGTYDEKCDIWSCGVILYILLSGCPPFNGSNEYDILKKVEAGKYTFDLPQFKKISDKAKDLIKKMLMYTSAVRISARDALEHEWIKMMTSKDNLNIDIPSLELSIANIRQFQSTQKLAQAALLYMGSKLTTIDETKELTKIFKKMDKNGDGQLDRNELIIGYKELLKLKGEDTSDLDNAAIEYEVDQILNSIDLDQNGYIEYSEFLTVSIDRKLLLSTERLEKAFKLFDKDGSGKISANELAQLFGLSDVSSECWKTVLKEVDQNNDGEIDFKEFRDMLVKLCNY
Calcium-dependent protein kinase 1 (Plasmodium falciparum (isolate 3D7)), sequence (P62344 whole entry, looked up): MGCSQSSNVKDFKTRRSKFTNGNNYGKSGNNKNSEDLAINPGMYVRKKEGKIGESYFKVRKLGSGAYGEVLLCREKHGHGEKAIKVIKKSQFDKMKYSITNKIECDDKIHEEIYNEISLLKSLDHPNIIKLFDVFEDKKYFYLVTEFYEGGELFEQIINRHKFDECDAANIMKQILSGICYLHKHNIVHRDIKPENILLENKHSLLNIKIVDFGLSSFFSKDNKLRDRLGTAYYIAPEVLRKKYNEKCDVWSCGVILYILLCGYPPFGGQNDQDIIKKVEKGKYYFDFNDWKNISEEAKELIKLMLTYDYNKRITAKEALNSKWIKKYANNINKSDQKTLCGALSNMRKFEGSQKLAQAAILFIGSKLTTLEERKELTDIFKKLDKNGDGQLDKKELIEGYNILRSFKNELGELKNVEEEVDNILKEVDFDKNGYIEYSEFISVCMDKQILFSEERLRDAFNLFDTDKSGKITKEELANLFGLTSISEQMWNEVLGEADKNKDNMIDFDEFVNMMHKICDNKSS
Protein kinase 7 (PK7), Plasmodium falciparum 3D7 (PF3D7_0213400), sequence (Q7YTF7 1-343): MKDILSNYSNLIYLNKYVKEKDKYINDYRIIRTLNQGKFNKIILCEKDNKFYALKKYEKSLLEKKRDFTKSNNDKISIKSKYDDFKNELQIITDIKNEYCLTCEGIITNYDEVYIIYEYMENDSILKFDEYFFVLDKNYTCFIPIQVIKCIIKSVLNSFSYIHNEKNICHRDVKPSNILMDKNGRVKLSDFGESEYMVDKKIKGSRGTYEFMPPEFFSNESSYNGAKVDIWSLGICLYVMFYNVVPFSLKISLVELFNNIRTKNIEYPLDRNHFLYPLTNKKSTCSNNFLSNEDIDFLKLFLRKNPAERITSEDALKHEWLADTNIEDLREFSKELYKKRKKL
L-lactate dehydrogenase (Plasmodium falciparum (isolate CDC / Honduras)), sequence (Q27743 whole entry, looked up): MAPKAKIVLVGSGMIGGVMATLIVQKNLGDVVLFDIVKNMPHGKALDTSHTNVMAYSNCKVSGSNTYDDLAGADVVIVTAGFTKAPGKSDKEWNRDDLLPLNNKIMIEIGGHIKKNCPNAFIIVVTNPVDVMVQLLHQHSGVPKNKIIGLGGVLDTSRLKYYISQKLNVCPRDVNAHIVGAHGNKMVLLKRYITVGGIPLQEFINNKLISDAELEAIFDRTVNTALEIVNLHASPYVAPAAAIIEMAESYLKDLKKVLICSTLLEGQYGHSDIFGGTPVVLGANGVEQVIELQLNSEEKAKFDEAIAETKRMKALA

Q: With `CN(C)c1nc(N(C)C)nc(N(C)C)n1` as the compound, how does the inhibition ([1]; at 0.5 µM) read?
A: -49.5% (inactive) and -47.8% (inactive)

Q: And the inhibition ([1]; measured here: combination with BGB at IC20, at 0.5 µM)?
A: -51.4% and 13.2%

Q: And the inhibition ([1]; measured here: combination with cisplatin at IC20, at 0.5 µM)?
A: -47.8% and -102%

Q: What about the inhibition ([2]; at 0.5 µM) of the same compound?
A: 1.44% (inactive) and -2.84% (inactive)

Q: What about the inhibition ([2]; measured here: combo with BGB at IC20, at 0.5 µM) of the same compound?
A: -7.11% and -19.4%

Q: What about the inhibition ([2]; measured here: combo with cisplatin at IC20, at 0.5 µM) of the same compound?
A: 0.726% and 22%

Q: And the inhibition ([3]; at 0.5 µM)?
A: -1.03% (inactive) and 0.53% (inactive)

Q: And the inhibition ([3]; measured here: inhibition with BGB combination, at 0.05 µM)?
A: -18.8% and -9.83%

Q: What about the inhibition ([3]; measured here: inhibition with cisplatin combination, at 0.05 µM) of the same compound?
A: -9.85% and -22.8%

Q: What about the inhibition ([4]; at 0.5 µM) of the same compound?
A: -22.5% (inactive) and -23.2% (inactive)

Q: What about the inhibition ([4]; measured here: combination with cisplatin, at 0.5 µM) of the same compound?
A: -24.3% and -25.9%

Q: And the inhibition ([4]; measured here: combination with cisplatin, at 5 µM)?
A: -28.5% and -13.6%

Q: And the inhibition ([5]; BGB combination, concentration series, at 5 µM)?
A: 3.42% and 17.2%

Q: And the inhibition ([5]; at 0.5 µM)?
A: -3.79% (inactive) and -4% (inactive)

Q: What about the inhibition ([5]; cisplatin combination, concentration series, at 5 µM) of the same compound?
A: 4.29% and 15.7%

Q: And the inhibition ([6]; at 0.5 µM)?
A: 2.24% (inactive) and 16.1% (inactive)

Q: What about the inhibition ([6]; measured here: combo with BGB IC20, at 0.5 µM) of the same compound?
A: 5.31% and 10%

Q: And the inhibition ([6]; measured here: combo with cisplatin IC20, at 0.5 µM)?
A: -12.9% and 15.6%

Q: What does the source list for `O=c1ccc2ccc(O)c(O)c2o1`?
A: inhibition [7]: 4% (inactive); inhibition [8]: 0% (inactive); growth inhibition [9]: 85% (active); outcome [10]: inactive; outcome [11]: inactive; outcome [12]: inactive; outcome [13]: inactive

Q: With `COc1ccc(C[C@H](N)C(=O)N[C@H]2[C@@H](O)[C@H](n3cnc4c(N(C)C)ncnc43)O[C@@H]2CO)cc1` as the compound, how does the growth inhibition [14] read?
A: 91% (active)

Q: What about the inhibition [7] of the same compound?
A: 98% (active)

Q: What about the inhibition [8] of the same compound?
A: 5% (inactive)

Q: What about the growth inhibition [9] of the same compound?
A: 100% (active)

Q: And the outcome [10]?
A: inactive

Q: What about the outcome [11] of the same compound?
A: inactive

Q: What about the outcome [12] of the same compound?
A: inactive

Q: What about the outcome [13] of the same compound?
A: inactive

Q: For `O=c1cc(-c2ccc(O)cc2)oc2cc(O)cc(O)c12`, which normalised LDH release [15] is on record?
A: 0.887
